{"source": "PubChem BioAssay AID602393", "about": "(Broad Institute, 2012)", "note": "Screen size: about 350,000 compounds; about 7,000 (2%) were called active. Rule as the data show it: active = activation above about 40%; inconclusive = no clear call, values can overlap the other calls; inactive = below that. Only a selection was taken, and actives are over-represented in it overall.", "data": [{"test": "Bmi1 luciferase reporter increase in mESCs, primary screen, esBAF inhibitor project, mouse ES cells, Bmi1 luciferase knock-in, single point (AID 602393);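 also: 0% = median of the plate's neutral control wells and 100% = double that signal; a rise in the Bmi1 reporter signal indicates esBAF inhibition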", "conditions": "24 h, at 12.5 µM, active compounds read high, 100% = twice the neutral-well signal", "values": [{"smiles": "CC=Cc1ccc2n(c1=O)C[C@H]1[C@H](CO)[C@@H](C(=O)NC3CCCC3)N(Cc3ccncc3)[C@@H]21", "note": "(mixture of isomers)", "reporter increase": "-6.02% (inactive)"}, {"smiles": "C/C=C/c1ccc([C@H]2[C@@H](CO)N(C(=O)CC)[C@H]2CN(C)C(=O)C2CC2)cc1", "reporter increase": "5.87% (inactive)"}, {"smiles": "O=c1cc(-c2ccccc2)[nH]c2cc(F)ccc12", "reporter increase": "7.27% (inactive)"}, {"smiles": "Cc1ccc(O)c(NC(=O)c2cc(-c3ccco3)on2)c1", "reporter increase": "69.9% (active)"}, {"smiles": "COc1ccc(NC(=O)N(C)C[C@@H]2Oc3ncc(-c4ccc(C#N)cc4)cc3C(=O)N([C@@H](C)CO)C[C@H]2C)cc1", "reporter increase": "-0.692% (inactive)"}, {"smiles": "COc1ccc2c(Cl)c(-c3nnco3)sc2c1", "reporter increase": "8.57% (inactive)"}, {"smiles": "CCC(=O)N1C[C@@H](C)[C@H](OC)CN(C)C(=O)c2cc(NC(=O)c3cc(C)on3)ccc2OC[C@@H]1C", "reporter increase": "6.47% (inactive)"}, {"smiles": "COc1ccc(C(=O)Nc2sc(C)c(C)c2CN2CCOCC2)cc1", "reporter increase": "98.6% (active)"}, {"smiles": "CCCNC(=O)Nc1ccc2c(c1)OC[C@@H](C)N(CC1CCCC1)C[C@@H](C)[C@H](OC)CN(C)C2=O", "reporter increase": "6.43% (inactive)"}, {"smiles": "CCCc1nc(-c2cc3cc(C)ccc3[nH]c2=O)no1", "reporter increase": "-1.25% (inactive)"}, {"smiles": "COc1ccc(CN(C)C[C@H]2OCCCC[C@@H](C)Oc3ccc(NS(C)(=O)=O)cc3C(=O)N([C@@H](C)CO)C[C@H]2C)cc1", "reporter increase": "-3.35% (inactive)"}, {"smiles": "Cc1nn(C(C)C(=O)NCCC2=CCCCC2)c(=O)c2nn(-c3ccccc3)c(C)c12", "note": "(stereo unspecified)", "reporter increase": "21% (inactive)"}, {"smiles": "Clc1ccccc1SCc1nc2ccccc2[nH]1", "reporter increase": "53% (active)"}, {"smiles": "COc1ccc(/C(N)=N/OC(=O)CCCc2ccccc2)cc1", "reporter increase": "22.2% (inactive)"}, {"smiles": "CCCNC(=O)C[C@H]1CC[C@H]2[C@H](COc3ccc(NC(=O)CC)cc3C(=O)N2C)O1", "reporter increase": "2.93% (inactive)"}, {"smiles": "CCOC(=O)c1cc(-c2sc(NC(=O)c3ccccc3)nc2C)n(CCO)n1", "reporter increase": "12.3% (inactive)"}, {"smiles": "COc1ccc(Nc2ccc3ccccc3c2)cc1", "reporter increase": "119% (active)"}, {"smiles": "COc1ccc(NC(=O)Nc2ccc3c(c2)C(=O)N([C@H](C)CO)C[C@@H](C)[C@H](CN(C)C(=O)Cc2ccccc2)OCCCC[C@H](C)O3)cc1", "reporter increase": "15.2% (inactive)"}, {"smiles": "CC(=O)NC(c1cccc(F)c1)c1nc(-c2cccc(F)c2)cs1", "note": "(stereo unspecified)", "reporter increase": "1.42% (inactive)"}, {"smiles": "COc1ccc(S(=O)(=O)Nc2ccc3c(c2)C(=O)N([C@@H](C)CO)C[C@@H](C)[C@H](CN(C)C(=O)Nc2ccc(C(F)(F)F)cc2)OCCCC[C@@H](C)O3)cc1", "reporter increase": "7.49% (inactive)"}, {"smiles": "O=C1c2ccccc2C(=O)N1CCOc1ccc(F)cc1", "reporter increase": "60.3% (active)"}, {"smiles": "C[C@H](O)C#Cc1ccc2c(c1)O[C@H](CN(C)C)[C@@H](C)CN([C@H](C)CO)S2(=O)=O", "reporter increase": "-3.76% (inactive)"}, {"smiles": "COCC(=O)Nc1ccc2c(c1)OC[C@H](C)N(Cc1ccccc1OC)C[C@@H](C)[C@@H](OC)CN(C)C2=O", "reporter increase": "0.256% (inactive)"}, {"smiles": "COc1ccc(S(=O)(=O)N(C)C[C@@H]2OCCCC[C@@H](C)Oc3ccc(N(C)C)cc3C(=O)N([C@@H](C)CO)C[C@@H]2C)cc1", "reporter increase": "-1.73% (inactive)"}, {"smiles": "O=C(COC(=O)c1cccc(Cl)c1Cl)NC1CCCCCC1", "reporter increase": "-2.51% (inactive)"}, {"smiles": "C[C@@H]1CCCCO[C@H](CN(C)C(=O)NC2CCCCC2)[C@H](C)CN([C@H](C)CO)C(=O)c2cc(NC(=O)Nc3ccc(F)cc3)ccc2O1", "reporter increase": "4.59% (inactive)"}, {"smiles": "CCCNC(=O)NC[C@H]1[C@H](c2ccc(C3=CCCCC3)cc2)[C@H](CO)N1C(C)=O", "reporter increase": "-2.67% (inactive)"}, {"smiles": "Cc1noc(C)c1S(=O)(=O)Nc1ccc2c(c1)CC(=O)N([C@@H](C)CO)C[C@@H](C)[C@H](CN(C)S(=O)(=O)c1cccs1)O2", "reporter increase": "-4.75% (inactive)"}, {"smiles": "O=C(Nc1cccc2ccccc12)NC1CC1", "reporter increase": "-6.94% (inactive)"}, {"smiles": "COc1cccc(-c2ccc3n(c2=O)C[C@H]2[C@H](CO)[C@@H](C(=O)NC4CCCC4)[C@@H]3N2C)c1", "reporter increase": "3.16% (inactive)"}, {"smiles": "COc1cccc(/C=C/C(=O)Nc2ccc3c(c2)OCCO3)c1", "reporter increase": "52.9% (active)"}, {"smiles": "O=C(C[C@@H]1C[C@H]2c3cc(NS(=O)(=O)c4ccc(F)cc4)ccc3O[C@H]2[C@@H](CO)O1)NCc1ccccc1F", "reporter increase": "12.4% (inactive)"}, {"smiles": "CCNC(=O)[C@@H]1[C@@H](CO)[C@@H]2Cn3c(ccc(-c4ccncc4)c3=O)[C@@H]2N1Cc1cc(F)ccc1F", "reporter increase": "-2.84% (inactive)"}, {"smiles": "C[C@H](CO)N1C[C@H](C)[C@H](CN(C)C(=O)c2cnccn2)Oc2cc(C3=CCCC3)ccc2S1(=O)=O", "reporter increase": "4.52% (inactive)"}, {"smiles": "COc1cccc(N(CC(=O)Nc2cccc(F)c2)S(C)(=O)=O)c1", "reporter increase": "-2.9% (inactive)"}, {"smiles": "COc1cccc(-c2cnc3c(c2)C(=O)N([C@H](C)CO)C[C@@H](C)[C@H](CN(C)Cc2ccc(F)cc2)O3)c1", "reporter increase": "1.81% (inactive)"}, {"smiles": "C[C@H](CO)N1C[C@H](C)[C@@H](CN(C)C(=O)C2CCC2)Oc2cc(C3=CCCCC3)ccc2S1(=O)=O", "reporter increase": "0.47% (inactive)"}, {"smiles": "CO[C@H]1CN(C)C(=O)c2cc(NC(=O)c3cc(C)on3)ccc2OC[C@@H](C)N(C(C)=O)C[C@H]1C", "reporter increase": "-1.52% (inactive)"}, {"smiles": "C[C@@H](NC(=O)C[C@H]1C[C@H]2c3cc(NC(=O)Nc4ccccc4F)ccc3O[C@H]2[C@@H](CO)O1)c1ccccc1", "reporter increase": "2.95% (inactive)"}, {"smiles": "COc1ccccc1CNC(=O)COC(=O)c1sc(C)nc1C", "reporter increase": "6.65% (inactive)"}, {"smiles": "COC(=O)c1cnc(Nc2cc(C)ccc2OC)c2ccccc12", "reporter increase": "-2.74% (inactive)"}, {"smiles": "Cc1noc(C)c1NC(=O)N[C@@H]1C=C[C@H](CC(=O)N2CCCCC2)O[C@H]1CO", "reporter increase": "-4.9% (inactive)"}, {"smiles": "Cc1ccc(SCC(=O)c2cc(C)c(OC(=S)N(C)C)c(C)c2)cc1", "reporter increase": "45.8% (active)"}, {"smiles": "CCNC(=O)[C@@H]1[C@@H](CO)[C@@H]2Cn3c(ccc(C4=CCCC4)c3=O)[C@H]1N2Cc1ccccc1", "reporter increase": "-1.26% (inactive)"}, {"smiles": "CN1c2ccc(-c3cccc(F)c3)cc2[C@H]2[C@H](CCN2C(=O)C2CCCC2)[C@@H]1CO", "reporter increase": "2.05% (inactive)"}, {"smiles": "COc1ccc(C2CC(c3ccccc3)=NN2C(=O)c2ccc(Cl)c([N+](=O)[O-])c2)cc1", "note": "(stereo unspecified)", "reporter increase": "-0.268% (inactive)"}, {"smiles": "CC(Sc1ncnc2c1cnn2-c1ccccc1)C(=O)Nc1ccc(N2CCOCC2)cc1", "note": "(stereo unspecified)", "reporter increase": "13.9% (inactive)"}, {"smiles": "O=C(Nc1ccccc1)c1ccc2nsnc2c1", "reporter increase": "28.4% (inactive)"}, {"smiles": "Cn1c(SCC(=O)N2CCCC2)nnc1-c1ccc2c(c1)OCO2", "reporter increase": "1.7% (inactive)"}, {"smiles": "COc1ccccc1N1CCN(/N=C\\C(Br)=C\\c2ccccc2)CC1", "reporter increase": "24.6% (inactive)"}, {"smiles": "O=C(Nc1cccc(F)c1)NC1CCCCCCC1", "reporter increase": "59.1% (active)"}, {"smiles": "COc1cccc(C(=O)Nc2nnc(S(=O)(=O)N(C)c3ccccc3)s2)c1", "reporter increase": "3.61% (inactive)"}, {"smiles": "COc1ccc(C#Cc2cnc3c(c2)C(=O)N([C@H](C)CO)C[C@@H](C)[C@H](CN(C)C(=O)Nc2cccc(OC)c2)O3)cc1", "reporter increase": "4.12% (inactive)"}, {"smiles": "CN(c1cccc(NC(=O)Nc2ccc(Cl)cc2)c1)S(C)(=O)=O", "reporter increase": "50.6% (active)"}, {"smiles": "COc1ccccc1C(=O)N1C[C@H]2[C@@H](c3ccccc31)[C@H](CO)N2C(=O)C1CC1", "reporter increase": "-3.8% (inactive)"}, {"smiles": "Cc1noc(C)c1S(=O)(=O)N(C)C[C@H]1OCCCC[C@H](C)Oc2ccc(NS(=O)(=O)c3ccccc3)cc2C(=O)N([C@H](C)CO)C[C@@H]1C", "reporter increase": "-1.33% (inactive)"}, {"smiles": "O=C(NCCCn1ccnc1)c1cc(Br)c(Br)s1", "reporter increase": "-10.5% (inactive)"}, {"smiles": "CO[C@@H]1CN(C)C(=O)c2ccc(NS(C)(=O)=O)cc2OC[C@@H](C)N(CC2CC2)C[C@@H]1C", "reporter increase": "1.93% (inactive)"}, {"smiles": "COC(=O)c1ccc(CSc2nc3cc(Cl)ccc3o2)cc1", "reporter increase": "-4.19% (inactive)"}, {"smiles": "O=C(NCCNc1ccccc1[N+](=O)[O-])c1ccccc1F", "reporter increase": "62.1% (active)"}, {"smiles": "Cc1cc(NC(=O)COc2ccc(Cl)cc2Cl)n(CCC#N)n1", "reporter increase": "97.9% (active)"}, {"smiles": "COC(=O)C[C@@H]1CC[C@@H]2[C@@H](COc3ccc(NC(=O)C4CCOCC4)cc3C(=O)N2C)O1", "reporter increase": "1.18% (inactive)"}, {"smiles": "Cc1nn(C(=O)c2ccoc2C)c(N)c1-c1ccccc1", "reporter increase": "78.5% (active)"}, {"smiles": "C[C@@H]1CCCCO[C@H](CN(C)Cc2ccc3c(c2)OCO3)[C@@H](C)CN([C@H](C)CO)C(=O)c2cc(N(C)C)ccc2O1", "reporter increase": "0.519% (inactive)"}, {"smiles": "C[C@@H]1CN([C@H](C)CO)C(=O)Cc2cc(NC(=O)C3CCCCC3)ccc2O[C@@H]1CN(C)S(C)(=O)=O", "reporter increase": "-5.11% (inactive)"}, {"smiles": "CCN1[C@@H]2c3cccc(=O)n3C[C@H]1[C@H](CO)[C@H]2C(=O)NC1Cc2ccccc2C1", "reporter increase": "-2% (inactive)"}, {"smiles": "CCCNC(=O)N(C)C[C@H]1Oc2cc(C#C[C@@H](C)O)ccc2S(=O)(=O)N([C@H](C)CO)C[C@H]1C", "reporter increase": "-0.613% (inactive)"}, {"smiles": "CC1CCc2c(sc3nc4n(c(=O)c23)CCS4)C1", "note": "(stereo unspecified)", "reporter increase": "46.4% (active)"}, {"smiles": "COCC(=O)Nc1ccc2c(c1)C(=O)N(C)C[C@H](OC)[C@@H](C)CN(C(=O)c1cnccn1)[C@H](C)CO2", "reporter increase": "-3.88% (inactive)"}, {"smiles": "COc1cccc(-c2cnc3c(c2)C(=O)N([C@@H](C)CO)C[C@@H](C)[C@H](CN(C)C(=O)CN(C)C)O3)c1", "reporter increase": "4.59% (inactive)"}, {"smiles": "COc1ccc(CCNC(=O)c2c(C)nn(-c3ccccc3)c2Cl)cc1", "reporter increase": "-5.69% (inactive)"}, {"smiles": "COc1ccc(S(=O)(=O)Nc2ccc3c(c2)CC(=O)N([C@@H](C)CO)C[C@@H](C)[C@H](CN(C)S(=O)(=O)c2ccccc2)O3)cc1", "reporter increase": "4.43% (inactive)"}, {"smiles": "CNC[C@H]1Oc2cc(C#CC(C)(C)O)ccc2S(=O)(=O)N([C@@H](C)CO)C[C@@H]1C", "reporter increase": "-0.555% (inactive)"}, {"smiles": "COc1cccc(OCc2cc(C(=O)N3CCN(C(=O)c4ccco4)CC3)no2)c1", "reporter increase": "70.2% (active)"}, {"smiles": "COc1ccc(NC(=O)Nc2ccc3c(c2)[C@H]2C[C@H](CC(=O)NC4CCCC4)O[C@H](CO)[C@H]2O3)cc1", "reporter increase": "2.4% (inactive)"}, {"smiles": "COc1ccc2oc(=O)cc(-c3cc4ccccc4o3)c2c1", "reporter increase": "-2.86% (inactive)"}]}]}
